# Bim-Mcl-1 – inhibitors of Bim peptide binding to Mcl-1, primary screen, biochemical, bead-based flow cytometry, multiplex. Induced myeloid leukemia cell differentiation protein Mcl-1 (Homo sapiens), Q07820. Bim peptide-Mcl-1 binding. inhibition, % at 10 µM. 0.1% of 190,000 active. AID 1009, 2008; in the data active = inhibition above about 40%
# MCL1 BIM primary – inhibitors of MCL1 binding to BIM-BH3, primary screen, biochemical, fluorescence polarization | GST-MCL1 / FITC-Bim-BH3 fluorescence polarization | 0.68% of 320,000 active | AID 2057, 2009 | inhibition, % at 10.9 µM | Induced myeloid leukemia cell differentiation protein Mcl-1 (Homo sapiens), Q07820;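 active = inhibition above the mean inhibition of all tested compounds plus 3 SD, set per campaign, cut at about 40% in these data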;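 also: higher means more loss of mP so more displacement of Bim peptide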
# GLD-1 TGE inh – GLD-1/TGE RNA complex disruptors, primary screen, biochemical, fluorescence polarization; Female germline-specific tumor suppressor gld-1 (Caenorhabditis elegans), Q17339; purified GLD-1 + fluorescein TGE RNA; inhibition, % at 5.96 µM; 0.44% of 320,000 active;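 active = percent inhibition above a per-plate cutoff, the plate mean of test compounds plus 3 SD, cut at about 30% in these data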
# Target sequence (Q17339 whole entry, looked up): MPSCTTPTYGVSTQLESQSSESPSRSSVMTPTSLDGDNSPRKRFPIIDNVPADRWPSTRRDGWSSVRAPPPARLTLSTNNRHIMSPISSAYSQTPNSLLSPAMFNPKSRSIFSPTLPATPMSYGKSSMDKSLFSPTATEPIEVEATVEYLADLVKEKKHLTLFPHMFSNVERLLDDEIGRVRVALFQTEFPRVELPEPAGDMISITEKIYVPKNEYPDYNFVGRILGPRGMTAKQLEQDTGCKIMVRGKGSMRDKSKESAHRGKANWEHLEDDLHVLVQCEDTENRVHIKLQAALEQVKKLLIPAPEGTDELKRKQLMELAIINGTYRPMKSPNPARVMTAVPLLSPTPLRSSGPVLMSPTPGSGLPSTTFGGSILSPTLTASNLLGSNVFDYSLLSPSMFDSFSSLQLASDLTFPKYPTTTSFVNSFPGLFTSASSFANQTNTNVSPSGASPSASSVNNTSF
# Mcl1-Bid inh – Mcl-1/Bid binding inhibitors, primary screen, biochemical, TR-FRET, 1536-well | Induced myeloid leukemia cell differentiation protein Mcl-1 (Homo sapiens), Q07820 | TR-FRET Mcl-1/Bid-Dy647 peptide binding | inhibition, % at 21.7 µM | 0.97% of 220,000 active | AID 1021, 2008;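 active = compounds that cut the binding signal by more than half at the single screening dose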;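 also: His-tagged Mcl-1 with europium anti-His antibody binding Bid BH3 peptide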
# Mcl1 Noxa PPI – Mcl-1/Noxa binding inhibitors, primary screen, biochemical, TR-FRET, 1536-well; Induced myeloid leukemia cell differentiation protein Mcl-1 (Homo sapiens), Q07820; TR-FRET Mcl-1/Noxa peptide binding, 2 h; inhibition, % at 21.7 µM; 1.5% of 220,000 active;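 active = compounds that cut the protein-peptide binding signal by more than 50% relative to plate controls in a single-dose test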;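 also: His-tagged Mcl-1 with rhodamine Noxa BH3 peptide and terbium anti-His antibody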
# BCLXL inh – inhibitors of human Bcl-xL, primary screen, biochemical, fluorescence polarization, HTS; GST-Bcl-xL / FITC-Bim BH3 peptide fluorescence polarization; Bcl-2-like protein 1 (Homo sapiens), Q07817; 0.7% of 320,000 active; inhibition, % at 10.9 µM;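 active = inhibition above the mean of all tested compounds plus 3 SD, cutoff set per campaign, cut at about 30% in these data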;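 also: inhibitors lower millipolarization by displacing the labeled peptide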
# Hits are given with their value; 0 = inactive; - = no result shown; ! = not confirmed by another sample. Only some compounds are listed: those with a hit (about 2.3% of all), similar ones and a draw of the others.
SMILES,Bim-Mcl-1,MCL1 BIM primary,GLD-1 TGE inh,Mcl1-Bid inh,Mcl1 Noxa PPI,BCLXL inh
COc1cc2nc(N3CCN(C(=O)c4ccco4)CC3)nc(N)c2cc1OC,0,0,0,67!,58!,0
Cc1ccc2c(c1)=C/C(=C\c1c(O)[nH]c(=S)[nH]c1=O)C(=O)N=2,0,0,0,0,57,0
CN1CCN(c2ccc(N)cc2Cl)CC1,0,0,0,0,0,0
O=C1NC(=O)N(Cc2ccccc2)C(=O)/C1=C/c1cnc(-c2ccccc2)nc1,0,0,0,0,51,0
CC1(C)CSC(=NCc2ccccc2)N1,0,0,0,0,0,0
CO[C@H]1C=C2CCN(C)[C@H]2C2c3cc4c(cc3C(=O)O[C@@H]21)OCO4 (stereo partly drawn),-,0,0,-,-,0
CCn1nc(-c2ccccc2)nc2c(=O)n(C)c(=O)nc1-2,0,148,128,0,0,136
COCCNC(=O)CN1C(=O)C(C)N=C(c2ccccc2)c2cc(Cl)ccc21 (stereo not drawn),-,0,0,-,-,0
COc1ccc(O)c(CN2CCCC(C(=O)c3ccccc3SC)C2)c1 (stereo not drawn),0,0,0,0,0,0
O=c1[nH]c(O)c(/C=C2/C=CC(c3cc(Cl)ccc3Cl)=N2)c(=O)[nH]1,-,0,0,67,0,0
c1cncc(C2Nc3cccc4cccc(c34)N2)c1,-,0,0,0,79,0
O=C1NC(=S)N(c2ccc(F)cc2)C(=O)/C1=C\c1ccoc1,0,-,-,0,79,-
O=C(O)Cn1cc(/C=C2\C(=O)NC(=O)N(c3ccc(Cl)cc3)C2=O)c2ccccc21,-,0,0,-,-,0
CCOC(=O)CSc1ccc(C(=O)N2CCC3(CC2)OCCO3)cc1[N+](=O)[O-],-,0,0,-,-,0
CC(Cc1ccccc1)NCC(=O)Nc1cc(N(C)C)nc2ccccc12 (stereo not drawn),-,0,0,72,0,0
O=C1NC(=O)N(Cc2ccco2)C(=O)/C1=C/C=C/c1ccco1,-,0,0,0,52,0
COc1ccc(CCNC(=O)COC(=O)Cc2ccccc2)cc1,0,0,0,78,0,0
CCOc1cc2c(cc1OCC)-n1cccc1C(c1ccc(C(C)C)cc1)NC2 (stereo not drawn),-,0,0,-,-,0
CSc1ncc(/C=C2/C(=O)NC(=O)N(c3ccc(C(C)C)cc3)C2=O)cn1,0,0,0,0,0,0
Cn1cc(C(=O)OCC(=O)NC2(C#N)CCCC2)c2ccccc21,-,0,0,-,-,0
CCN(CC)P(=O)(Oc1ccccc1)Oc1ccccc1,-,0,0,0,0,0
CCN1C(=O)/C(=C/c2ccc3c(c2)CCN3CCCCl)C(=O)NC1=S,0,0,0,0,81,0
CC1=Nc2ccccc2/C1=C/c1c(O)[nH]c(=O)[nH]c1=O,-,0,0,-,-,0
CN1CCCCC1c1ccc(-c2cccnc2)nc1 (stereo not drawn),0,0,0,70,0,0
CC(C)c1ccc(N2C(=O)NC(=O)/C(=C/c3cnc(-c4ccccc4)nc3)C2=O)cc1,0,0,0,0,61,0
SMILES,Bim-Mcl-1,MCL1 BIM primary,GLD-1 TGE inh,Mcl1-Bid inh,Mcl1 Noxa PPI,BCLXL inh
CCC1(c2ccccc2)C(=O)N(COC)C(=O)N(COC)C1=O,0,0,0,0,52,0
CC(C)(C)n1c(O)c(C=Nc2ccc3c(c2)CCC3)c(=O)[nH]c1=O,0,0,0,0,71,0
C=C[C@@]12CN(C)[C@H]3[C@H]1[C@@]1(C(=O)Nc4ccccc41)C1CC2[C@@H]3CO1,-,0,0,-,-,0
COC(=O)C1=C(c2cccc(OC)c2OC)C[C@@H]2CC[C@H]1N2C(=O)N1CCOCC1,-,0,0,-,-,0
CC(C(=O)c1c[nH]c2ccccc12)N1CCN(C(=O)c2ccco2)CC1 (stereo not drawn),-,0,0,0,0,0
O=C1NC(=S)N(C2CC2)C(=O)/C1=C/c1ccc2c(c1)CCN2CCCCl,0,0,0,88,109,0
O=C1c2ccccc2C(=O)N1Cc1nc2ccccc2c(=O)n1-c1cccnc1,0,0,0,73,0,0
